{
  "source": "PubChem BioAssay AID1851",
  "about": "(National Center for Advancing Translational Sciences (NCATS), 2009)",
  "note": "In all, about 16,000 compounds went through this assay and about 5,700 (36%) were called active. Inconclusive results (about 24%) are left out. Calls follow the shape of the dose curve; as a rule, active = well fitted curve in the direction sought with a large enough effect; inconclusive = small, poorly fitted or top-dose-only effect, or effect the other way; inactive = no such curve, though single readings can be large or run the other way. This is one part of the list. % is scaled to controls: 0 for no effect and ±100 for the full control effect.",
  "data": [
    {"biological_target": "Cytochrome P450 1A2 (Homo sapiens) (UniProt P05177)", "sequence (P05177 whole entry, looked up)": "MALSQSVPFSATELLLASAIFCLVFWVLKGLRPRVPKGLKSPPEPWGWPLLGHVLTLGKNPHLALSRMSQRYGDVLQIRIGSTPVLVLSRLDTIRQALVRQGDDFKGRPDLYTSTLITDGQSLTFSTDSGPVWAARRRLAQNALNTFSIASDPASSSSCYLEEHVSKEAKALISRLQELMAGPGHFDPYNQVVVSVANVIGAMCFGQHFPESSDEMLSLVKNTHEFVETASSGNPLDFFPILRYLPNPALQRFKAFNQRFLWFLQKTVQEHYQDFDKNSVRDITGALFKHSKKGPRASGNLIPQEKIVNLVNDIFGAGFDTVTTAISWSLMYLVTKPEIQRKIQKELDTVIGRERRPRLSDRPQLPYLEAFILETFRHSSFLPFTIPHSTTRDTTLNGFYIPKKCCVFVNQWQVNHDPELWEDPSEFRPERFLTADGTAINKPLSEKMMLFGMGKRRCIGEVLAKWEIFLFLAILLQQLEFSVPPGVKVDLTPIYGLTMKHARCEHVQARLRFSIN", "assay": "Cytochrome panel assay with activity outcomes", "details": "recombinant CYP, pro-luciferin dealkylation, luminescence, p450-cyp1a2; series mostly up to 57.1 µM; activity, negative = inhibition: at the top concentration", "values": [
      {"smiles": "CC1(C)O[C@H]2C[C@@H]3[C@H]4CCC5=CC(=O)CC[C@@]5(C)[C@]4(F)[C@@H](O)C[C@@]3(C)[C@@]2(C(=O)CCl)O1", "activity, negative = inhibition": "-15.1% [at 25.6 µM] (inactive)"},
      {"smiles": "CN(C)Cc1ccccc1-c1ccc2ncnc(N(C)Cc3ccco3)c2c1", "AC50": "2 µM (active)"},
      {"smiles": "CCOc1cc(/C=C2\\C(=O)N(Cc3ccc(C)cc3)C(C)=C2C(=O)OC)ccc1O", "AC50": "14.1 µM (active)"},
      {"smiles": "NC(N)=[N+]1CCc2ccccc2C1", "activity, negative = inhibition": "-11.2% (inactive)"},
      {"smiles": "OCCNc1ncnc2c1ncn2[C@@H]1O[C@@H](CO)[C@H](O)[C@@H]1O", "activity, negative = inhibition": "-20.3% [at 11.4 µM] (inactive)"},
      {"smiles": "Nc1nc(Br)c2ccccc2c1-c1ccc(F)cc1", "AC50": "1.26 µM (active)"},
      {"smiles": "Cc1ccc(C(=O)c2ccc(CC(=O)O)n2C)cc1", "activity, negative = inhibition": "-8.27% [at 25.6 µM] (inactive)"},
      {"smiles": "Cc1nnc(-c2cnn(-c3ccccc3)c2N)n1Cc1ccccc1", "AC50": "14.1 µM (active)"},
      {"smiles": "O=c1[nH]c(=O)c2nc3ccccc3nc2[nH]1", "AC50": "12.6 µM (active)"},
      {"smiles": "OC[C@H]1NC[C@@H](O)[C@@H](O)[C@H]1O", "activity, negative = inhibition": "-6.82% (inactive)"},
      {"smiles": "C=C[C@@]1(C)CC(=O)[C@@]2(O)[C@@]3(C)[C@H](O)CCC(C)(C)[C@@H]3[C@H](O)[C@H](OC(C)=O)[C@]2(C)O1", "activity, negative = inhibition": "-2.51% (inactive)"},
      {"smiles": "CO[C@@H]1/C=C\\CC(=O)N[C@@H](C)C(=O)OC[C@@H](OC)[C@H](C)/C=C\\CC(=O)OC[C@H]1C", "activity, negative = inhibition": "-4.89% [at 11.4 µM] (inactive)"},
      {"smiles": "NC(N)=N/N=C\\c1ccc(O)c(C(=O)O)c1", "activity, negative = inhibition": "-11.9% [at 2.29 µM] (inactive)"},
      {"smiles": "Cc1[nH]nc2nc(SCC(=O)NCC3CCCO3)n(-c3ccc(Br)cc3)c(=N)c12", "note": "(stereo not given)", "AC50": "10 µM (active)"},
      {"smiles": "CCOC(=O)c1ccc2nc(C)c(CCC(C)=O)c(Cl)c2c1", "AC50": "8.91 µM (active)"},
      {"smiles": "Cc1cccc(NC(=O)CSc2nnnn2C)n1", "AC50": "14.1 µM (active)"},
      {"smiles": "CC(=O)O[C@]1(C(C)=O)CC[C@@H]2[C@@H]3C=C(C)C4=CC(=O)CC[C@@]4(C)[C@H]3CC[C@]21C", "activity, negative = inhibition": "-7.95% [at 25.6 µM] (inactive)"},
      {"smiles": "CCc1cc2c(nc1CC)CCN(CC/C(C)=N/OC[C@@H](O)COCc1ccco1)C2", "activity, negative = inhibition": "-8.65% [at 11.4 µM] (inactive)"},
      {"smiles": "NCCCCCCNS(=O)(=O)c1cccc2c(Cl)cccc12", "AC50": "7.94 µM (active)"},
      {"smiles": "Cc1oc(-c2ccccc2F)nc1CSCC(=O)NCc1ccc2c(c1)OCO2", "AC50": "1.58 µM (active)"},
      {"smiles": "COc1cccc(-c2cncnc2-n2ccnc2)c1", "AC50": "0.1 µM (active)"},
      {"smiles": "COC(=O)c1sc2ncccc2c1OCc1c(Cl)cccc1Cl", "AC50": "0.158 µM (active)"},
      {"smiles": "COc1ncnc(NS(=O)(=O)c2ccc(N)cc2)c1OC", "activity, negative = inhibition": "-8.77% [at 25.6 µM] (inactive)"},
      {"smiles": "CC(=O)OC[C@H]1O[C@@H](ON=C(C)C)[C@H](OC(C)=O)[C@@H](OC(C)=O)[C@H]1OC(C)=O", "activity, negative = inhibition": "-5.84% [at 11.4 µM] (inactive)"},
      {"smiles": "Cc1ccccc1C(C(=O)NC1CCCC1)N(C(=O)Cc1cccs1)c1ccc2c(c1)OCCO2", "note": "(stereo not given)", "activity, negative = inhibition": "-11% (inactive)"}
    ]}
  ]
}
